Measured values reported in PubChem BioAssay (NCI).
Compounds without any hit were thinned out: in the full panel of roughly 79,000, 15% have a hit. Values without a mark were called inactive. Calls of active or inactive are those of the source. Rule as the data show it: active = growth inhibition above about 70%; inactive = the rest.

Tests used:
[1] = NCI Yeast Anticancer Drug Screen. Data for the rad50 strain (AID 155);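 also: 0% = growth of vehicle-only cultures of the same strain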; conditions: S. cerevisiae rad50 strain growth inhibition, hits give high values
How it was run: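 A DNA repair-deficient yeast mutant serves as the test organism; compound-induced growth inhibition is calculated against vehicle-treated cells.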

[2] = NCI Yeast Anticancer Drug Screen. Data for the mec2-1 strain (AID 157); conditions: S. cerevisiae mec2-1 strain, hits give high values
How it was run: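 Strain: mec2-1 (DNA repair/cell cycle alteration). Compound exposure, then growth measured; inhibition expressed relative to vehicle.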

[3] = NCI Yeast Anticancer Drug Screen. Data for the sgs1 mgt1 strain (AID 161);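 also: 0% = growth of cultures given vehicle only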; conditions: S. cerevisiae sgs1 mgt1 strain, hits give high values
How it was run: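 Test agents were incubated with a DNA-repair-mutant yeast strain. Growth was then read and compared against vehicle-treated controls.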

[4] = NCI Yeast Anticancer Drug Screen. Data for the cln2 rad14 strain (AID 165);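 also: 0% = growth equal to vehicle treated cultures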; conditions: S. cerevisiae cln2 rad14 strain, hits give high values
How it was run: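 Compounds are applied to the cln2 rad14 yeast strain, and growth is then compared with that of vehicle-treated cultures to give inhibition.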

[5] = NCI Yeast Anticancer Drug Screen. Data for the bub3 strain (AID 167); conditions: S. cerevisiae bub3 mutant strain, hits give high values
How it was run: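 Inhibition values come from growth of compound-treated mutant yeast normalised to vehicle-treated controls.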

[6] = NCI Yeast Anticancer Drug Screen. Data for the mlh1 rad18 strain (AID 175); conditions: S. cerevisiae mlh1 rad18 strain growth inhibition, hits give high values
How it was run: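 Read-out is yeast growth inhibition, calculated against vehicle-only controls. The compound was applied to a strain engineered with DNA damage repair alterations.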

[7] = at 5.0 µM (retest, dose inferred, filed as 0.5)
[8] = at 50.0 µM (retest, dose inferred, filed as 5.0)

| Compound | growth inhibition [1, 7] | growth inhibition [1, 8] | growth inhibition ([1]; at 50.0 µM) | growth inhibition [2, 7] | growth inhibition [2, 8] | growth inhibition ([2]; at 50.0 µM) | growth inhibition [3, 7] | growth inhibition [3, 8] | growth inhibition ([3]; at 50.0 µM) | growth inhibition [4, 7] | growth inhibition [4, 8] | growth inhibition ([4]; at 50.0 µM) | growth inhibition [5, 7] | growth inhibition [5, 8] | growth inhibition ([5]; at 50.0 µM) | growth inhibition [6, 7] | growth inhibition [6, 8] | growth inhibition ([6]; at 50.0 µM) |
| --- | --- | --- | --- | --- | --- | --- | --- | --- | --- | --- | --- | --- | --- | --- | --- | --- | --- | --- |
| CCCNC(=O)c1ccccc1 | -1% | -5% | 4% | 2% | -2% | 13.2% | 1% | -5% | 2.85% | -6% | -2% | 70.8% (active) | -5% | -9% | 22.7% | -2% | -5% | 7.6% |
| CCCCN(CCCC)CC(O)c1cccc2c(Cl)cccc12 (configuration not stated) | 15% | 54% | 86.5% (active) | 8% | 75% (active) | 71.7% (active) | 13% | 93% (active) | 88.5% (active) | 8% | 57% | 89.7% (active) | 13% | 82% (active) | 94.8% (active) | 24% | 88% (active) | 70.5% (active) |
| NC1=C(O)C(=O)C(c2c3ccccc3cc3ccccc23)O1 (configuration not stated) | 16% | 98% (active) | 98.2% (active) | 17% | 98% (active) | 98% (active) | 8% | 98% (active) | 97.8% (active) | 7% | 95% (active) | 95.9% (active) | 16% | 98% (active) | 97.3% (active) | 4% | 98% (active) | 97.5% (active) |
| C=C1C(O)C2(O)OCC34C(CC5C(C)=CC(=O)C(O)C5(C)C23)OC(=O)C(OC(=O)C/C=C(\C)CCCCC)C14 (configuration not stated) | 76% (active) | 98% (active) | 92.3% (active) | 52% | 98% (active) | 93.3% (active) | 60% | 98% (active) | 93% (active) | 88% (active) | 98% (active) | 91.7% (active) | 75% (active) | 99% (active) | 91.2% (active) | 89% (active) | 98% (active) | 92.2% (active) |
| CC(C)C1=CC2=CCC3C(C)(C(=O)O)CCCC3(C)C2CC1 (configuration not stated) (tested in a mixture with another compound) | -8% | 80% (active) | 75.5% (active) | -16% | 96% (active) | 75.7% (active) | -13% | 88% (active) | 75.5% (active) | -17% | 85% (active) | 88.5% (active) | -14% | 88% (active) | 89.5% (active) | -3% | 92% (active) | 88.8% (active) |
| Clc1ccc(C2NC(c3ccccc3)c3c(ccc4ccccc34)O2)cc1 (configuration not stated) | -4% | 26% | 70.5% (active) | 7% | 19% | 66.2% | 2% | 39% | 27.1% | 1% | 15% | 81.2% (active) | 3% | 7% | 58.6% | 27% | 53% | 77.7% (active) |
| O=C(CNc1cccc([N+](=O)[O-])c1)Nn1c(-c2ccccc2)nc2ccccc2c1=O | 2% | 30% | 55.5% | -3% | 17% | 18.4% | 3% | 21% | 62.7% | 12% | 35% | 38.6% | -18% | 9% | 54.6% | 7% | 41% | 76.7% (active) |
| Cn1c(C2CCC(=O)N2Cc2ccccc2)n[nH]c1=S (configuration not stated) | 1% | 0% | 55.5% | -1% | -3% | 22.4% | 4% | -2% | 74.4% (active) | 2% | 3% | -1.85% | 3% | -2% | 62.5% | 1% | -4% | 89.5% (active) |
| C[C@]12CCC(=O)C=C1CC[C@@H]1[C@@H]2[C@@H](O)C[C@@]2(C)[C@H]1CC[C@]2(O)C(=O)COC(=O)CCC1CCCC1 | 83% (active) | 91% (active) | 83.9% (active) | 29% | 95% (active) | 84.1% (active) | 51% | 96% (active) | 82% (active) | 49% | 96% (active) | 82.7% (active) | 51% | 95% (active) | 77.2% (active) | 75% (active) | 92% (active) | 84.3% (active) |
| COC(=O)c1ccccc1CC1Cc2cccc(C)c2C1=O (configuration not stated) | -2% | 28% | 65.2% | -3% | 47% | 51% | 14% | 64% | 67.6% | -2% | 11% | 24.4% | 5% | 80% (active) | 79.7% (active) | 1% | 40% | 76% (active) |
| CC(CN(C)C)C(/C=C/c1ccc(Cl)c(Cl)c1)=N\Nc1ccccc1 (configuration not stated) | 2% | 96% (active) | 54.1% | -3% | 98% (active) | 98.7% (active) | 3% | 99% (active) | 49.3% | 3% | 96% (active) | 47.1% | -1% | 91% (active) | 88.4% (active) | 9% | 96% (active) | 64.6% |
| C/C(=N\NC(N)=S)c1ccc(Oc2ccccc2)cc1 | 50% | 77% (active) | 98.9% (active) | 43% | 75% (active) | 98.5% (active) | 65% | 93% (active) | 99% (active) | 27% | 70% (active) | 98.5% (active) | 35% | 70% (active) | 98.8% (active) | 63% | 89% (active) | 97.8% (active) |
| Cc1c(-c2ccccc2)ccnc1/C=N/NS(=O)(=O)c1ccccc1 | 0% | -4% | 42% | -1% | 15% | 22.9% | 4% | 38% | 82% (active) | -3% | -6% | 35.3% | -8% | -3% | 39.1% | -3% | 28% | 52.2% |
| CCCCC/C(=C/C=C/c1ccc(Cl)cc1)CN(C)C | 11% | 97% (active) | 99.5% (active) | 8% | 98% (active) | 99.8% (active) | 49% | 98% (active) | 99.7% (active) | 13% | 97% (active) | 99.5% (active) | 6% | 98% (active) | 99.8% (active) | 7% | 97% (active) | 99.7% (active) |
| O=[N+]([O-])c1cccc(S(=O)(=O)Cl)c1 | -1% | 10% | -15.3% | 2% | 3% | 14.9% | 1% | 6% | 14.2% | -3% | 0% | 43.9% | -2% | 4% | 59.5% | -1% | 2% | 33.5% |
| Nc1ccc(O)c2c1C(=O)c1ccccc1C2O (configuration not stated) | -9% | 96% (active) | 94.8% (active) | 4% | 95% (active) | 78.9% (active) | 32% | 97% (active) | 83.8% (active) | -10% | 78% (active) | 54.8% | 19% | 96% (active) | 81.5% (active) | 28% | 98% (active) | 94.5% (active) |
| ClCc1ccccc1Cc1ccccc1 | 18% | 82% (active) | 98.6% (active) | 21% | 63% | 95.2% (active) | 27% | 83% (active) | 97.8% (active) | -1% | 35% | 94.5% (active) | -5% | 58% | 97.6% (active) | 35% | 85% (active) | 98% (active) |
| CC1CC(c2ccccc2)(c2ccccc2)C(=O)C(C)N1C (configuration not stated) | -1% | 22% | 13.6% | -2% | -5% | 29.9% | 0% | -19% | 14.2% | -1% | -2% | 28% | -4% | 10% | 72% (active) | -3% | 7% | 25.9% |
| CCCCCCOC(=O)CCC(=O)OCCCCCC | -7% | -20% | -2.7% | -3% | -20% | 17.9% | -1% | 15% | 23.5% | 32% | 23% | 41.1% | 16% | 43% | 63.8% | -15% | -9% | 24.1% |
